Several values for one entry are separate records, joined by “and”; a condition that tells them apart may be missing. Equal values may be shown once. Among all 410,000 compounds or so, about 5,100 (1.2%) were called active. A call without a number means that no potency is given here. About 8% were inconclusive and are not listed. The sample holds actives, similar compounds and a random draw of the others, so the mix is not that of the screen. Calls follow the shape of the full dose curve; tested in HEK293T cells.
Potency is read from the fitted curve at half-maximal effect.

The assay is described as follows: High Throughput Screening for Foot and Mouth Disease Virus Antivirals. Also: read-out not given here; nearly all actives have a fitted effect of over 45% in size. As to conditions: FMDV antiviral cell-based qHTS; series mostly up to 57.9 µM. (In general: qHTS replaces the single test concentration by a dilution series.)
As to `CCCCn1c(SCC(=O)N2CCCC2=O)nc2cc(S(N)(=O)=O)ccc21`, the Potency entry was “inactive”. Same read-out and setting: then `O=C(c1ccccc1)c1ccc2nc(N3CCCCC3)c3nncn3c2c1`, with 10 µM (active); and `O=C(C1CCC(Cn2c(=O)c3sccc3n(Cc3ccccc3F)c2=O)CC1)N1CCCCC1` (stereo unspecified), with “inactive”. `CC(=O)c1c(C)[nH]c(C(=O)COC(=O)c2cccc(S(=O)(=O)N(C)c3ccccc3)c2)c1C`: the Potency is 11.2 µM (active). Take `N[C@@H](C(=O)O)c1ccc(P(=O)(O)O)cc1`: the Potency entry was “inactive”. As to `N[C@H](C(=O)O)c1ccc(C(=O)O)c(O)c1`, the Potency result was “inactive”. The same measure, in the same setting: as for `CCn1c(C(=O)Nc2cc(Cl)ccc2C)cc2sc(Cl)cc21`, the entry is “inactive”; as for `N#CCCn1cnc2ccccc21`, “inactive”. For the compound `Cc1cccc(C(CC(=O)NCC2(c3ccccc3)CCCC2)c2ccccc2)c1O` (stereo unspecified), the Potency result is “inactive”. For the compound `O=S(=O)(c1ccc(Br)cc1)c1nnn2c1nc(NC1CCCCCC1)c1sccc12`, the Potency result is “inactive”. For `CCn1c2ccccc2c2cc(NC(=O)COc3ccc(C)cc3C)ccc21`, the Potency entry was “inactive”.

For the compound `Cc1cc(N2C(=O)c3ccc(C(=O)NCc4ccccc4)cc3C2=O)no1`, the Potency entry was “inactive”. Same read-out and setting: as for `CCOCCn1ccc2c(OCC(=O)NCc3ccc(C)cc3)cccc2c1=O`, the entry is “inactive”; as for `Cc1cccc(N2CCN(C(=O)c3ccc4c(c3)CCN4S(=O)(=O)c3ccccc3)CC2)c1C`, “inactive”. On the same count and under the same terms, then `CC(=O)N1CCCc2cc(S(=O)(=O)N3CCC(C(=O)NC4CCCCC4)CC3)ccc21`, with “inactive”; and `COc1cc(=O)n2c(c1C(=O)N(C)Cc1nccs1)CCN(Cc1ccc(Cl)cc1)CC2`, with “inactive”; and `Cc1cccc(-n2ncc(C(=O)N3CCc4ccccc4C3)c2C2CCN(C(=O)OC(C)(C)C)CC2)c1`, with 2 µM (active). Same read-out and setting: as for `CCOC(=O)C1CCCN(C(=O)c2ccc(-n3ccc4ccccc43)s2)C1` (stereo unspecified), the entry is “inactive”. Turning to `CCCCN(CC(=O)NC(C)(C)C)C(=O)C(=O)Nc1ccc2c(c1)OCCO2`, the Potency entry is “inactive”. With `COc1ccc(CCNC(=O)CCn2c(=O)c3ccccc3n(CC(=O)NCC3CCCO3)c2=O)cc1OC` (stereo unspecified), the Potency entry is “inactive”. `CCSc1ncc(Cl)c(C(=O)Nc2c(C(=O)c3ccccc3)oc3ccccc23)n1`: the Potency result was “inactive”. As for `CCC(=O)Nc1ccccc1-c1nc2ccccc2n(CC(=O)Nc2ccc(C)c(C)c2)c1=O`, the Potency entry is “inactive”. On to `CCCCC/C=C\C/C=C\C/C=C\C=C\[C@H](CCCC(=O)O)OO`, for which the activity change, negative = inhibition is -15.4% [at 0.463 µM] (inactive).

For the compound `COc1cccc(CC(=O)Nc2nc(-c3ccc(OC)c(OC)c3)cs2)c1`, the Potency is 35.5 µM (active). On the same count and under the same terms, as for `Nc1nc2c(ncn2[C@@H]2O[C@H](COP(=O)(O)OP(=O)(O)OP(=O)(O)O)[C@@H](O)C2O)c(=O)[nH]1` (stereo partly specified), the entry is “inactive”; as for `O=C(CSc1ccccc1)Nc1cc(Cl)ccc1Oc1ccccc1`, “inactive”; as for `O=C(c1ccncc1)N1CCC2(CCCN(C(c3ccccc3)c3ccccc3)C2)CC1`, “inactive”.

For `O=C(c1ccco1)N1CCC2(CC1)CCN(c1ncccn1)CC2`, the Potency result was “inactive”. Still for that read-out and setting: as for `COc1cccc(N2CCN(C3CC(=O)N(c4ccc(Cl)cc4)C3=O)CC2)c1` (stereo unspecified), the entry is “inactive”; as for `COc1ccc(C(=O)N2CCC[C@@]3(CCN(C(=O)NC(C)C)C3)C2)cc1`, “inactive”; as for `c1ccc(CCCCN2CCC(c3ccccc3)CC2)cc1`, “inactive”.

With `CC1CC(C)CN(C/C=C/c2ccccc2[N+](=O)[O-])C1` (stereo unspecified), the Potency entry was “inactive”. The same measure, in the same setting: as for `CCOC(=O)N1CCN(C(=O)C2CCN(c3ncnc4c3sc3cccc(F)c34)CC2)CC1`, the figure is 14.1 µM (active); as for `Cn1cnc([N+](=O)[O-])c1Nc1ccccc1O`, “inactive”. Regarding `O=C(Oc1cc(OC(=O)c2ccccc2)c2c(c1)OC(c1ccc(OC(=O)c3ccccc3)c(OC(=O)c3ccccc3)c1)[C@@H](OC(=O)c1ccccc1)C2)c1ccccc1` (stereo partly specified), the Potency result is “inactive”. Turning to `COc1ccc(C(CCN(Cc2ccc(OC)c(OC)c2)C(=O)CCl)c2ccccc2)cc1` (stereo unspecified), the Potency is 31.6 µM (active).

On to `Cc1ccc2c(C)nc(N3CCCC(C(=O)NC(C)(C)CO)C3)nc2c1` (stereo unspecified), for which the Potency result was “inactive”.

Consider `CN1C2CC3CC1C(O3)C2O` (stereo unspecified), for which the Potency entry was “inactive”.

In the case of `CCc1cc2c(SCC(=O)Nc3ncc(Cl)c(C)c3Cl)ncnc2s1`, the Potency entry is “inactive”. The same measure, in the same setting: then `Cc1ccc(C)c(N2CCN(C(=O)CCc3c(C)nc4c(c3C)c(=O)n(C)c(=O)n4C)CC2)c1`, with “inactive”. `CCCN(C/C=C/I)C1CCc2ccc(O)cc2C1` (stereo unspecified): the Potency entry is “inactive”. Still for that read-out and setting: as for `c1ccc(CC2CCN(c3nc4ccccc4n4cnnc34)CC2)cc1`, the entry is “inactive”; as for `O=C(OC12CC3CC(CC(C3)C1)C2)c1ccc(NCc2cc(O)ccc2O)cc1`, 12.6 µM (active); as for `CC(C)(C)NC(=O)COC(=O)c1cc(Cl)ccc1[N+](=O)[O-]`, “inactive”.

`CC(C)Nc1ncnc2c1ncn2[C@H]1CN(Cc2ccncc2)C[C@@H](CO)O1`: the Potency entry is “inactive”. The same measure, in the same setting: as for `O=C(c1ccco1)N(Cc1nc2ccccc2c(=O)[nH]1)C1CCCC1`, the entry is “inactive”; as for `CCOc1ccccc1N(CC)C(=O)Nc1cn(C)c(=O)c2ccccc12`, “inactive”; as for `CC(=O)OC1C2CCC3C1(CC(O)[C@@]1(O)[C@@H](CC(O)C1(C)C)[C@]3(C)O)C[C@@]2(C)O` (stereo partly specified), “inactive”. Take `N#Cc1cccc(NC(=O)COC(=O)c2ccccc2C(=O)c2ccc(Cl)c([N+](=O)[O-])c2)c1`: the Potency is 28.2 µM (active). For the compound `CN1C(=O)c2ccc(NC(=O)c3c(F)c(F)c(F)c(F)c3F)cc2C1=O`, the Potency entry is “inactive”. Regarding `CCCc1nc2scc(-c3ccc(C)cc3)c2c(=O)n1N`, the Potency result was “inactive”. Same read-out and setting: as for `NCCC(=O)c1ccccc1N`, the entry is “inactive”; as for `COc1ccc(C2=Nn3c(nnc3-c3ccccc3OC)SC2)cc1OC1CCCC1`, 14.1 µM (active). For the compound `O=S(=O)(NCCc1nnc2ccc(SCc3ccc(Cl)cc3Cl)nn12)c1ccccc1`, the Potency result is “inactive”.

With `O=C1NS(=O)(=O)c2ccccc21`, the Potency result was “inactive”. Turning to `COc1ccc(CCNc2cc(N3CCN(C(=O)c4ccccc4OC)CC3)ccc2[N+](=O)[O-])cc1OC`, the Potency is 8.91 µM (active). Same read-out and setting: then `COc1ccccc1Nc1cc(C(=O)NCCCN(C)C2CCCCC2)c2ccccc2n1`, with “inactive”. For `COCCCNC(=O)c1ccc(NC(=O)c2nsc3ccccc23)cc1`, the Potency result is “inactive”. Same read-out and setting: as for `COCCNc1ccnc(-c2cccc(NS(C)(=O)=O)c2)n1`, the entry is “inactive”; as for `CCCCCc1c(Cc2ccccc2)ncn1CCc1ccccc1OC`, 35.5 µM (active). On the same count and under the same terms, then `CC(C)=CCN1CCC2(CCc3ccccc32)CC1`, with “inactive”. Same read-out and setting: as for `COc1cccc(-n2cc(C(=O)NCc3cccc(Cl)c3)c3ccccc3c2=O)c1`, the entry is “inactive”; as for `O=C(CCc1ccccc1F)N1CCN(c2ccccc2)CC1`, “inactive”.

In the case of `CCOc1ccc(NC(=O)C(C)N2C(=O)c3ccccc3C2=O)cc1` (stereo unspecified), the Potency entry was “inactive”. With `CC(=O)c1ccc(NC(=O)c2nc3nc(C)cc(C(F)F)n3n2)cc1`, the Potency entry is “inactive”. For `Cc1cccc(NC(=O)CSc2nc3c([nH]c4ccccc43)c(=O)n2-c2cc(C)cc(C)c2)c1`, the Potency result is “inactive”. For `COCCn1c(CN2CCC(Cc3ccccc3)CC2)nc2c1c(=O)n(C)c(=O)n2C`, the Potency is 15.8 µM (active). The same measure, in the same setting: as for `COC(=O)c1cnc(N2CCN(c3ccccc3OC)CC2)c2ccccc12`, the entry is “inactive”; as for `CC(=O)N1CCC2(CCCN(c3ncccn3)C2)CC1`, “inactive”. Turning to `CC(=O)N1CCCc2cc(S(=O)(=O)N3CCCC(C(=O)N4CCN(c5cccc(Cl)c5)CC4)C3)ccc21` (stereo unspecified), the Potency was 17.8 µM (active) and 12.6 µM (active).

Turning to `O=C(O)C(O)[C@@](O)(Cc1ccc(O)cc1)C(=O)O` (stereo partly specified), the Potency result was “inactive”.

For the compound `OCCN1CCN(c2ncnc3c2ncn3[C@H]2CN(Cc3ccco3)C[C@@H](CO)O2)CC1`, the Potency entry was “inactive”.

In the case of `CCOC(=O)CNc1nc2ccccc2n2c(C)nnc12`, the Potency entry was “inactive”. Still for that read-out and setting: then `COCCn1c(=O)c(CCc2ccccc2)nc2cnc(N3CCNCC3)nc21`, with “inactive”; and `CC(=O)c1ccc(NC(=O)CCc2nc(-c3ccc(C)cc3)no2)cc1`, with “inactive”; and `CCCCN1CC(c2nc3ccccc3n2CCCCOc2ccc(C)cc2C)CC1=O` (stereo unspecified), with 39.8 µM (active). As for `OCC1CCCN(c2nc3cc4c(cc3cc2CNCc2cccs2)OCO4)C1` (stereo unspecified), the Potency entry was “inactive”. On the same count and under the same terms, then `O=C1C(c2ccccn2)=[N+]([O-])c2ccccc21`, with “inactive”. Turning to `CCc1c2c(nc3ccc(O)cc13)-c1cc3c(c(=O)n1C2)COC(=O)[C@]3(O)CC`, the Potency entry was “inactive”. On the same count and under the same terms, as for `COc1ccccc1CNc1ncnc2ccc(-c3c(C)noc3C)cc12`, the entry is “inactive”; as for `COCC(C)NS(=O)(=O)c1ccc(N2CCCCS2(=O)=O)cc1` (stereo unspecified), “inactive”. `Cn1c(=O)c2c(nc(NCCc3ccccc3)n2Cc2ccccc2)n(C)c1=O`: the Potency is 14.1 µM (active). Regarding `COc1cccc(N(CC(=O)NC2CCCC2)C(=O)CCCC(=O)Nc2ccccn2)c1`, the Potency result is “inactive”. For the compound `CCOC(=O)C(=Cc1ccccc1)C(=O)c1ccccc1`, the Potency is 8.91 µM (active). In the case of `COc1ccc(CCNC(=O)COC(=O)C2CCCCC2)cc1`, the Potency result was “inactive”. Same read-out and setting: then `OC[C@@H]1CN(C2CCCC2)C[C@H](n2cnc3c(NC4CCC4)ncnc32)O1`, with “inactive”; and `CNC(=O)N1c2ccccc2C=Cc2ccccc21`, with “inactive”; and `CC1Oc2ccccc2N(Cc2cccnc2)C1=O` (stereo unspecified), with “inactive”. Consider `COc1ccc(C2Nc3ccccc3C(=O)N2c2ccc(Cl)cc2)cc1Cn1cc([N+](=O)[O-])cn1` (stereo unspecified), for which the Potency was 100 µM (active). For `COc1ccc(CNC(=O)c2cc3cccc(OC)c3oc2=O)cc1`, the Potency entry is “inactive”. In the case of `Cc1ccnc(NS(=O)(=O)c2ccc(NC(=O)c3ccc(S(=O)(=O)N4CCOCC4)cc3)cc2)n1`, the Potency result was “inactive”. Consider `O=C(O)CC(SCC(=O)Nc1ccc(Br)cc1)C(=O)O` (stereo unspecified), for which the Potency result is “inactive”. Still for that read-out and setting: as for `CCCC1OC23CCCCC2C(C#N)(C#N)C1(C#N)C(=N)O3` (stereo unspecified), the figure is 20 µM (active); as for `CC(C)NC(=O)N1CC[C@@]2(CCCN(C(=O)c3cccc(F)c3)C2)C1`, “inactive”; as for `COc1ccc(CNC(=O)c2ccc(NC(=O)N3CC4CCCN4c4ccccc43)cc2)cc1` (stereo unspecified), “inactive”. Same read-out and setting: as for `CO[C@H]1C=CO[C@@]2(C)Oc3c(C)c(O)c4c(O)c(c(/C=N/N5CCN(C)CC5)c(O)c4c3C2=O)NC(=O)/C(C)=C\C=C[C@H](C)[C@H](O)[C@@H](C)[C@@H](O)[C@@H](C)[C@H](OC(C)=O)[C@@H]1C`, the entry is “inactive”.
